GRK2 inh: compounds blocking aptamer binding on GRK2 – biochemical, human GRK2, bead flow cytometry, HTS, primary screen. FAM-aptamer displacement from GRK2. inhibition of aptamer binding, % at 10 µM. Beta-adrenergic receptor kinase 1 (Homo sapiens), P25098. 330,000 tested, 0.59% active;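 active = inhibition of aptamer binding above 40%, roughly 3 SD of noise, on plates passing a quality check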;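 note: median bead fluorescence of bound FAM aptamer so fluorescent compounds give negative values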
Target sequence (P25098 whole entry, looked up): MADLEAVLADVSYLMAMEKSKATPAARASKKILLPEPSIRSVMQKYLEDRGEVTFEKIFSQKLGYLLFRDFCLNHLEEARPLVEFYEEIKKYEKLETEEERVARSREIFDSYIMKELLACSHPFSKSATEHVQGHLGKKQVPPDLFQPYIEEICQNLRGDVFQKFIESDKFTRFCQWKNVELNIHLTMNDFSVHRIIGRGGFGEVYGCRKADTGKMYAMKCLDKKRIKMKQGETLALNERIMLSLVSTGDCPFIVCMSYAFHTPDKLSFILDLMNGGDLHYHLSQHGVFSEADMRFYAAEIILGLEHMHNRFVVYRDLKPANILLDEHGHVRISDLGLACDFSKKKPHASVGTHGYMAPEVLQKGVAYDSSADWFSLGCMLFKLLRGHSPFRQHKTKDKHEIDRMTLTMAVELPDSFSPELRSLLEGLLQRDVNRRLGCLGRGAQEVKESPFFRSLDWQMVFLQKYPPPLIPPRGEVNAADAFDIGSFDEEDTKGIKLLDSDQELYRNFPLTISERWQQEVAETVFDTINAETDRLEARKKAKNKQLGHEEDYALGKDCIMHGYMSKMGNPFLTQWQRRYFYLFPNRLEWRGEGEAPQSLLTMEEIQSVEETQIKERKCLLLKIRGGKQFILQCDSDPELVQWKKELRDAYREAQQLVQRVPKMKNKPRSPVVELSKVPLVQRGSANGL
MEKK3 PB1 HTS: modulators of MEKK3-MEK5 PB1 binding, primary screen, biochemical, wildtype MEKK3, multiplex bead flow cytometry, Alexa488-MEK5. binding response (% of control), % at 10 µM. bead-based flow cytometry, Alexa488-MEK5 binding to MEKK3; actives lie on both sides; 0 = blocked by unlabeled MEK5, 100 = vehicle. AID 1529, 2009. 290,000 tested, 1.4% active;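 active = binding response more than 3 SD above or below the average of its plate-row segment, actives on both sides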;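 note: Alexa488 bead fluorescence after subtracting the streptavidin-only scavenger bead signal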
MEKK2 WT-MEK5: modulators of MEK5 binding to wildtype MEKK2, primary screen, biochemical, multiplex bead flow cytometry, Alexa488-MEK5; 290,000 tested, 1.1% active; binding response (% of control), % at 10 µM; Alexa488-MEK5 binding to MEKK2 WT; actives lie on both sides; in the data active = binding response below about 67% or above about 130%
MEKK2 mut-MEK5: MEK5 binding signal on mutant MEKK2 PB1, primary screen, biochemical, multiplex bead flow cytometry, Alexa488-MEK5. Alexa488-MEK5 binding to MEKK2 mutant. percent response, % at 10 µM. 290,000 tested, 0.35% active. AID 1530, 2009; in the data active = percent response above about 24%, passing the limit was not always enough
GRK2 inh confirm: GRK2 aptamer-displacing inhibitors, retest, confirmation, biochemical, cherry pick 1, bead flow cytometry; AID 504451, 2011; aptamer displacement, % at 10 µM; 2,000 tested, 4% active; shares compounds with GRK2 inh; bead-bound GRK2, FAM-aptamer displacement;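 active = aptamer displacement above 40%, near three times the noise of non-fluorescent compounds, on plates passing quality checks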;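 note: negative values mostly reflect intrinsic compound fluorescence rather than true enhancement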
FAM quench CP1: quenches fluorescent RNA aptamer, GRK2 hit artifact; shares compounds with GRK2 inh; Carboxyfluorescein RNA aptamer on beads, flow cytometry quenching; stronger effect = lower value; fluorescence response (% of DMSO), % at 10 µM; 2,000 tested, under 10 active; AID 504580;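 active = compounds that quench the bead-bound fluorescent RNA probe, cutting fluorescence to under half of the solvent control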;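 note: counterscreen run without GRK2 so only probe quenching by compound is measured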
GRK2 CP2: GRK2 aptamer-displacing inhibitors, hit retest, confirmation, biochemical, cherry pick 2, bead flow cytometry. inhibition of aptamer binding, % at 10 µM. 360 tested, under 10 active. shares compounds with GRK2 inh. bead-bound GRK2, FAM-aptamer displacement;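 active = inhibition of aptamer binding above 40%, about triple the noise seen with nonglowing compounds, on plates passing quality control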;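 note: negative values mostly come from compounds that fluoresce themselves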
FAM quench SP: counter-screen for GRK2 binding hits: quenchers of fluorescent RNA aptamer | 360 tested, under 10 active | carboxyfluorescein RNA aptamer beads, flow cytometry quenching; stronger effect = lower value | AID 588494 | shares compounds with GRK2 inh | fluorescence response vs DMSO, % at 10 µM;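 active = response vs DMSO under 50%, meaning signal dropped by over half, treated as fluorescence quencher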;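 note: labelled aptamer on streptavidin beads without GRK2 as a quench counter-screen; 100% = bead fluorescence of DMSO wells and lower means quenching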
The depositor's hits bear a star; ! = not confirmed by another sample. This is a sample that favours compounds with a hit; in the whole collection about 2.5% have one here.

For O=C(N/N=C/c1c(O)ccc2ccccc12)Nc1ccccc1 the results were GRK2 inh 43.0*, GRK2 inh confirm -2.4 and FAM quench CP1 99.5.
`CC(C)c1nc2scc(-c3ccc(Cl)cc3)c2c(=O)n1N` gave GRK2 inh 2.0, MEKK3 PB1 HTS 102.0, MEKK2 WT-MEK5 92.0 and MEKK2 mut-MEK5 1.0.
`CN(Cc1ccccc1)S(=O)(=O)c1ccc2[nH]cc(C(=O)NCC3CCCO3)c(=O)c2c1` (stereo not given) gave GRK2 inh 45.0*, MEKK3 PB1 HTS 113.0, MEKK2 WT-MEK5 105.0, MEKK2 mut-MEK5 -1.0, GRK2 inh confirm 2.1 and FAM quench CP1 100.8.
For Cc1ccc(CNc2cc(-c3nn4c(C)nnc4s3)ccc2C)s1 the results were GRK2 inh 2.0, MEKK3 PB1 HTS 102.0, MEKK2 WT-MEK5 100.0 and MEKK2 mut-MEK5 0.0.
COc1cc(C(C)=O)ccc1OCC(=O)Nc1ccccc1N1CCCCC1 was read as GRK2 inh 1.0.
`COc1ccc(N2CCN(C(=O)C(=O)c3cn(CC(=O)N4CCOCC4)c4ccccc34)CC2)cc1` gave GRK2 inh 0.0, MEKK3 PB1 HTS 95.0, MEKK2 WT-MEK5 100.0 and MEKK2 mut-MEK5 -1.0.
Screening O=C(c1ccncc1)N1CCc2ccccc2C1 returned GRK2 inh 1.0, MEKK3 PB1 HTS 101.0, MEKK2 WT-MEK5 98.0 and MEKK2 mut-MEK5 -3.0.
CCN(CC)CCNC(=S)Nc1ccc2nc(N3CCN(CC)CC3)cc(C)c2c1 was read as GRK2 inh 9.0, MEKK3 PB1 HTS 103.0, MEKK2 WT-MEK5 124.0 and MEKK2 mut-MEK5 13.0.
For Cc1ccc(C(C)C)c(OCC(O)CNC2CCCC2)c1 (stereo not given) the results were GRK2 inh 0.0, MEKK3 PB1 HTS 105.0, MEKK2 WT-MEK5 117.0 and MEKK2 mut-MEK5 8.0.
Screening COc1ccc(C(=O)NCCN2CCCC2)cc1 returned GRK2 inh 0.0, MEKK3 PB1 HTS 106.0, MEKK2 WT-MEK5 114.0 and MEKK2 mut-MEK5 3.0.
`O=C1[C@@H]2Cc3c([nH]c4ccccc34)C(c3ccccc3)N2C(=O)CN1C1CCN(Cc2ccccc2)CC1` (stereo not given in full) gave GRK2 inh 0.0, MEKK3 PB1 HTS 108.0, MEKK2 WT-MEK5 121.0, MEKK2 mut-MEK5 12.0, GRK2 inh confirm -1.7 and FAM quench CP1 111.9.
O=C(O)c1cc(-c2ccco2)nc2ccc(Br)cc12 was read as GRK2 inh 55.0*!, MEKK3 PB1 HTS 114.0, MEKK2 WT-MEK5 118.0, MEKK2 mut-MEK5 16.0, GRK2 inh confirm 8.4 and FAM quench CP1 94.3.
For CC(Oc1c(Cl)cccc1Cl)C1=NCCN1 (stereo not given) the results were GRK2 inh 3.0, MEKK3 PB1 HTS 102.0, MEKK2 WT-MEK5 104.0 and MEKK2 mut-MEK5 5.0.
For COc1cc2oc(=O)ccc2cc1[C@@H](O)[C@@H]1OC(C)(C)OC1(C)C the results were GRK2 inh 0.0.
Screening CC(C)C(=O)c1c(C(C)C)nn2ccccc12 returned GRK2 inh 0.0, MEKK3 PB1 HTS 105.0, MEKK2 WT-MEK5 108.0, MEKK2 mut-MEK5 3.0, GRK2 inh confirm 0.8 and FAM quench CP1 99.2.
For NC(=O)c1sc2nc3c(cc2c1N)CCCCCC3 the results were GRK2 inh 75.0*, MEKK3 PB1 HTS 108.0, MEKK2 WT-MEK5 100.0, MEKK2 mut-MEK5 2.0, GRK2 inh confirm 9.2 and FAM quench CP1 95.6.
O=C(NNC(=O)c1cccs1)c1ccc(Cl)nc1 was read as GRK2 inh 0.0.
For COc1cc(CNCCCN2CCOCC2)ccc1OCC(=O)Nc1cccc(C(F)(F)F)c1 the results were GRK2 inh 0.0, MEKK3 PB1 HTS 104.0, MEKK2 WT-MEK5 119.0 and MEKK2 mut-MEK5 8.0.
Screening O=C(NNc1cccc([N+](=O)[O-])c1)/C(=C\c1cccnc1)NC(=O)c1ccccc1 returned GRK2 inh 0.0, MEKK3 PB1 HTS 102.0, MEKK2 WT-MEK5 98.0 and MEKK2 mut-MEK5 5.0.
For Cc1ccc(NC(=O)CN(C)c2ccc(S(=O)(=O)N3CCCC3)cn2)cc1 the results were GRK2 inh 67.0*, MEKK3 PB1 HTS 98.0, MEKK2 WT-MEK5 94.0, MEKK2 mut-MEK5 -2.0, GRK2 inh confirm -1.8 and FAM quench CP1 99.1.
`COc1cc2c(cc1OC)CN(C(=O)c1cc(C3CC3)nn1-c1ccccc1)CC2` gave GRK2 inh 0.0.
For CN(C)C(=O)Nc1ccccc1CC[N+](=O)[O-] the results were GRK2 inh 0.0, MEKK3 PB1 HTS 113.0, MEKK2 WT-MEK5 113.0 and MEKK2 mut-MEK5 0.0.
Cc1occc1C(=O)NCc1cccc(CNC(=O)c2ccoc2C)c1 was read as GRK2 inh 47.0*, MEKK3 PB1 HTS 104.0, MEKK2 WT-MEK5 97.0, MEKK2 mut-MEK5 -3.0, GRK2 inh confirm -0.1 and FAM quench CP1 98.2.
Screening CCOC(=O)c1sc(NC(=O)c2ccc(S(=O)(=O)N3CCCCCC3)cc2)nc1-c1ccccc1 returned GRK2 inh 1.0, MEKK3 PB1 HTS 96.0, MEKK2 WT-MEK5 89.0 and MEKK2 mut-MEK5 -7.0.
Screening O=C(Nc1cccc(F)c1)c1cccnc1NCCc1ccccc1 returned GRK2 inh 2.0, MEKK3 PB1 HTS 106.0, MEKK2 WT-MEK5 125.0 and MEKK2 mut-MEK5 1.0.
Cc1nc2ccccc2c(=O)n1/N=C/c1ccncc1 was read as GRK2 inh 83.0*, MEKK3 PB1 HTS 103.0, MEKK2 WT-MEK5 103.0, MEKK2 mut-MEK5 0.0, GRK2 inh confirm -2.9 and FAM quench CP1 102.3.
`O=C(CNc1ccccc1)NN=C1CCCC1` gave GRK2 inh 1.0, MEKK3 PB1 HTS 107.0, MEKK2 WT-MEK5 100.0 and MEKK2 mut-MEK5 -1.0.
COC(=O)c1cc(-c2cccc(OC)c2)c2c(=O)[nH]c(=O)n(C)c2n1 was read as GRK2 inh 0.0, MEKK3 PB1 HTS 102.0, MEKK2 WT-MEK5 99.0 and MEKK2 mut-MEK5 6.0.
Cc1ccccc1C(=O)NCCc1nnc(SCC(=O)Nc2nc(-c3ccccc3)cs2)n1C was read as GRK2 inh 55.0*, MEKK3 PB1 HTS 84.0, MEKK2 WT-MEK5 103.0, MEKK2 mut-MEK5 3.0, GRK2 inh confirm -2.2 and FAM quench CP1 96.2.

Assay outcomes from PubChem BioAssay.
